The values that follow come from ChEMBL document CHEMBL1961873, “Compounds: GSK PKIS; Assays: Nanosyn kinase panel” (2012).

Assay [1] deals with Tyrosine-protein kinase CSK (Homo sapiens) (UniProt P41240). The note with it: at 1 µM.
The target of assay [2] is T1, Discoidin domain-containing receptor 2 (Homo sapiens) (UniProt Q16832).
T1 sequence (whole entry): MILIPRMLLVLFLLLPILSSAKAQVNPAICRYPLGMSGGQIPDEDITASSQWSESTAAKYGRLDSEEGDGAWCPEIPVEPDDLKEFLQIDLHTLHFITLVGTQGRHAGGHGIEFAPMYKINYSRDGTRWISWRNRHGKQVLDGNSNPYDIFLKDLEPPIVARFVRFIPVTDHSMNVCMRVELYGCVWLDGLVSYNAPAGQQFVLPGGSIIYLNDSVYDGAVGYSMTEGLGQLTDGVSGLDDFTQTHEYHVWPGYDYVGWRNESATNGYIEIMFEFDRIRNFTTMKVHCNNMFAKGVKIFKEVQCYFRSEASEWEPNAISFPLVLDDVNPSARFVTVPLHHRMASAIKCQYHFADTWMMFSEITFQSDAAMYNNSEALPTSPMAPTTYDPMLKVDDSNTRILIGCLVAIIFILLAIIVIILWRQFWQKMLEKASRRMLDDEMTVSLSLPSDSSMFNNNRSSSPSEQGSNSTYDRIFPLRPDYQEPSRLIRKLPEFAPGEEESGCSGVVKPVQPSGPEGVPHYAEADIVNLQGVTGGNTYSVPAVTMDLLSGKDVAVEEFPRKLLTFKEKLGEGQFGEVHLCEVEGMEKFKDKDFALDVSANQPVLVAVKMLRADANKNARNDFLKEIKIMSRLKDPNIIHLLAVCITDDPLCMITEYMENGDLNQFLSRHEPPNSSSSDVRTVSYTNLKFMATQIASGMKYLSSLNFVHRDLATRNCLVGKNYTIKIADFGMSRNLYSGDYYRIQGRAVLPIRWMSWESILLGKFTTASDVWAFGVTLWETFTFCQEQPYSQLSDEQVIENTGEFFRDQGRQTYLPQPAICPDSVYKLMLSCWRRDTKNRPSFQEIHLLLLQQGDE
The note with it: at 0.1 µM.

The target of assay [3] is T1, Discoidin domain-containing receptor 2 (Homo sapiens). Conditions: at 1 µM.
Assay [4] concerns the target Epidermal growth factor receptor (Homo sapiens) (UniProt P00533). Conditions: at 0.1 µM.
Assay [5] has the same target. Conditions: at 1 µM.
Assay [6] deals with Epidermal growth factor receptor (Homo sapiens), P00533 [L858R]. The note with it: at 0.1 µM.
Sequence of Epidermal growth factor receptor (Homo sapiens), P00533 [L858R] (P00533 whole entry L858R): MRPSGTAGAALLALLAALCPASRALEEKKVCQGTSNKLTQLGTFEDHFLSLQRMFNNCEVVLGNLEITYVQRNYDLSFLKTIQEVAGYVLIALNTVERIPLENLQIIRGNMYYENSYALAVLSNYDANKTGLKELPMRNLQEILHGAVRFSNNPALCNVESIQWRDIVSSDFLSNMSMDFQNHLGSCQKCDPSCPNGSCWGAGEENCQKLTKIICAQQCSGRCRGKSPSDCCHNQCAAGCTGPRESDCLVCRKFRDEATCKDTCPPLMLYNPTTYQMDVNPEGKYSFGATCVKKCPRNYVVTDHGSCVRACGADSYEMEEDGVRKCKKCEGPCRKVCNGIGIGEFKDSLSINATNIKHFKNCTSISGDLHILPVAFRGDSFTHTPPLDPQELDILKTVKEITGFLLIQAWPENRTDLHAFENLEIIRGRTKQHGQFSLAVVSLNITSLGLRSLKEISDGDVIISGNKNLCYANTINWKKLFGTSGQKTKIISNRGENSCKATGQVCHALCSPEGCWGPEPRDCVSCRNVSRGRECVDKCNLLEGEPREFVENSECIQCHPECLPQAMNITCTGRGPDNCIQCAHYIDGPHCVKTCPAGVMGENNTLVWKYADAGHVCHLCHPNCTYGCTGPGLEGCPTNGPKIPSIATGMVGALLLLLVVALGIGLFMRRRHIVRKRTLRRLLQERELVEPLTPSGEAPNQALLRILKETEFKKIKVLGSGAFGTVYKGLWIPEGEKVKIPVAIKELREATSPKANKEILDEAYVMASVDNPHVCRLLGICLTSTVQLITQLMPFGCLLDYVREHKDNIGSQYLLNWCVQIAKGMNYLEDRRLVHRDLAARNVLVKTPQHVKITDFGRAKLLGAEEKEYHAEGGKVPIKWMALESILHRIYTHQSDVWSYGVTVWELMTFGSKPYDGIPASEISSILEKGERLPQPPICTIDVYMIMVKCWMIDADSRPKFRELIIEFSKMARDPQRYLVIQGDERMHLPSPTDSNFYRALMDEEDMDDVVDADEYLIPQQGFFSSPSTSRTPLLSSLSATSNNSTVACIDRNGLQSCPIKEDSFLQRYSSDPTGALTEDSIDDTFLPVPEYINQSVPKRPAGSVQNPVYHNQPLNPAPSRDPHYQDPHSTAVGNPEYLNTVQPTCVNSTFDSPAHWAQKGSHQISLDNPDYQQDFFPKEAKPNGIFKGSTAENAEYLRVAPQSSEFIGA
Assay [7] shares this test system. The note with it: at 1 µM.
Assay [8] deals with Epidermal growth factor receptor (Homo sapiens), P00533 [L861Q]. The note with it: at 0.1 µM.
Sequence of Epidermal growth factor receptor (Homo sapiens), P00533 [L861Q] (P00533 whole entry L861Q): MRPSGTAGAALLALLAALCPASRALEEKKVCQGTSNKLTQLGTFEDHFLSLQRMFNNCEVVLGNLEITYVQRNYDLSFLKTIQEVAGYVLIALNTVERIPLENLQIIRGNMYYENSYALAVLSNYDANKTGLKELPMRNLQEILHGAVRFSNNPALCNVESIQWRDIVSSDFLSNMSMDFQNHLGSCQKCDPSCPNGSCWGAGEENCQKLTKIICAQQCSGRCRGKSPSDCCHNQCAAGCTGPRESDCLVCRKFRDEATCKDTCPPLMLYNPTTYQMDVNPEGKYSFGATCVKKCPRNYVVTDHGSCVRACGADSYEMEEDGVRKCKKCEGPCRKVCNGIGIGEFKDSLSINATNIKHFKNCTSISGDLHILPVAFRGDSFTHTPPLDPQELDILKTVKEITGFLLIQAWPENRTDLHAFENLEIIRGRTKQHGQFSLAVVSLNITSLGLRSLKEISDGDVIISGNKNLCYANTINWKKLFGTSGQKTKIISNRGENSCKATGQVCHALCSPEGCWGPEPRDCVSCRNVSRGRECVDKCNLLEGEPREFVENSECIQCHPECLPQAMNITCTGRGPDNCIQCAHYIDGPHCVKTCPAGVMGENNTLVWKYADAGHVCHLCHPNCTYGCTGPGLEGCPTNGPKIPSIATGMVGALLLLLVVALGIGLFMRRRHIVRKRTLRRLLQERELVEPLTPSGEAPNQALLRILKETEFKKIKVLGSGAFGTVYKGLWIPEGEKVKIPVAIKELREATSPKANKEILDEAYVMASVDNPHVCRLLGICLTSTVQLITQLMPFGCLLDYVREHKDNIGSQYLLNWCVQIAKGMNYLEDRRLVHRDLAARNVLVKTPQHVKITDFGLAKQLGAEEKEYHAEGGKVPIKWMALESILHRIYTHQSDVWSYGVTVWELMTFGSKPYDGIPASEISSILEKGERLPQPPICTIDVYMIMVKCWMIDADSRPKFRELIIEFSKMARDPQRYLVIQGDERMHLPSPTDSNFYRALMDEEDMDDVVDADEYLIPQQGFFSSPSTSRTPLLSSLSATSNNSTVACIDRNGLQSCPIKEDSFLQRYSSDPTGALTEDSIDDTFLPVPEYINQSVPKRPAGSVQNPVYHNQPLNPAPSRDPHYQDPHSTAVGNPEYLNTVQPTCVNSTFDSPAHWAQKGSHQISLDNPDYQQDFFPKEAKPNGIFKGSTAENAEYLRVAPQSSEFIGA
Assay [9] shares this test system. Conditions: at 1 µM.
For assay [10], the system named is Epidermal growth factor receptor (Homo sapiens), P00533 [T790M]. The note with it: at 0.1 µM.
Sequence of Epidermal growth factor receptor (Homo sapiens), P00533 [T790M] (P00533 whole entry T790M): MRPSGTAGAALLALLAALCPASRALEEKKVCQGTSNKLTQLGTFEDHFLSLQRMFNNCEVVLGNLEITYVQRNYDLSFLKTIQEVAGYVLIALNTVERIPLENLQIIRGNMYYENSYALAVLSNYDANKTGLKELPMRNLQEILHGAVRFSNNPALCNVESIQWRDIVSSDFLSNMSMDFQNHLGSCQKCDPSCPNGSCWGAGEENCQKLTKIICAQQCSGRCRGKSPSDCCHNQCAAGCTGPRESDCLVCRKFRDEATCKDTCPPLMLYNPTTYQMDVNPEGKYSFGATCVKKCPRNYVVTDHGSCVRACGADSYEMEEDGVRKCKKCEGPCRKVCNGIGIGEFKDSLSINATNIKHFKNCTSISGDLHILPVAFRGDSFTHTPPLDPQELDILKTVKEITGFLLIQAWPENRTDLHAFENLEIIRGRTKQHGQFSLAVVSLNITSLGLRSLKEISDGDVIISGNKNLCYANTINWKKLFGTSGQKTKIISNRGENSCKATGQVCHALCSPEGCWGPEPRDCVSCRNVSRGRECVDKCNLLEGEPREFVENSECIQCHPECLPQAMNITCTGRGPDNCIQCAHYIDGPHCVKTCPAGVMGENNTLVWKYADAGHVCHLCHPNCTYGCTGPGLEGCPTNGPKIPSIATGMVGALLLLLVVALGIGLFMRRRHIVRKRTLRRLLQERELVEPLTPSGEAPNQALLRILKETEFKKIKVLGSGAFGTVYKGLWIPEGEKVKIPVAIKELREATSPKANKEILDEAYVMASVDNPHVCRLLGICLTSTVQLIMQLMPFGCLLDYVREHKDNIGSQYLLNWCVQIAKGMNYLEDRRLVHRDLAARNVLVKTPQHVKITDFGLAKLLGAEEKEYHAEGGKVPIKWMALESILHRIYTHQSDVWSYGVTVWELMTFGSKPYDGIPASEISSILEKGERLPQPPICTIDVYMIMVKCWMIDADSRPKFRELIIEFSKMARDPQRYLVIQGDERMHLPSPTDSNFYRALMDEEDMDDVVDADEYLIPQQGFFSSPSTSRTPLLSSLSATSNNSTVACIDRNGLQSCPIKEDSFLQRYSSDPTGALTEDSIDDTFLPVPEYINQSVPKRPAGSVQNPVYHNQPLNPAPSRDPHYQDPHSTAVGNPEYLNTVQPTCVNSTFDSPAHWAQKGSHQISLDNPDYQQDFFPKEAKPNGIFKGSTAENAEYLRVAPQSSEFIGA

Sequence of Tyrosine-protein kinase CSK (Homo sapiens) (P41240 2-450 limits assumed): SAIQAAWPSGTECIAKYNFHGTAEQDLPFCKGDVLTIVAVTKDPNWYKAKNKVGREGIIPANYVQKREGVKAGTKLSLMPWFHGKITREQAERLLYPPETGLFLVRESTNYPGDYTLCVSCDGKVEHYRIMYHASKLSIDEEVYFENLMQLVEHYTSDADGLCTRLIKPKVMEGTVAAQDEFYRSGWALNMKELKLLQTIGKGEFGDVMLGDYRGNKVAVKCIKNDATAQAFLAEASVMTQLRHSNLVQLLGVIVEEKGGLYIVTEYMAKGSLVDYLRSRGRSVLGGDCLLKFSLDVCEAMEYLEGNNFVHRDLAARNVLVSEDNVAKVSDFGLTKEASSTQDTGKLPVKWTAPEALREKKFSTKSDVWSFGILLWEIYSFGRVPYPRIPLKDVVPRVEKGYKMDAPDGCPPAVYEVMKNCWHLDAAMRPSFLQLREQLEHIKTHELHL

Turning to `COc1cc2ncnc(Nc3ccc4c(cnn4Cc4ccccc4)c3)c2cc1OC`, the inhibition (as a rule, the change of the read-out against control, counted positive when it falls) turned out to be 58.2% in assay [1]; 1.74% in [2]; 1.78% in assay [3]; 87.2% in [4]; 84.7% in [5]; 72.5% in assay [6]. The inhibition in [7] was determined as 94.4%; in [8], 55.8%; in assay [9], 84.8%; in assay [10], 8.65%.
For the compound `COc1cc(Nc2nccc(-c3cnn4ncccc34)n2)cc(OC)c1`, the inhibition in assay [1] worked out at 12.1%; in [2], 1.4%; in assay [3] it was 8.7%; in [4], 1.68%; in [5], 5.94%; in assay [6] it was 2.1%. Also, the inhibition in assay [7] turned out to be 16.7%; in assay [8], 0.35%; in [9], 3.09%; in assay [10], 0.47%.
For `CC(C)c1ccc(Nc2nccc(-c3cnn4ncccc34)n2)cc1`, the inhibition in assay [1] came to 6.02%; in assay [2] it was 1.04%; in assay [3] it was 0.75%; in [4], 4.49%; in assay [5], 6.88%; in [6], 3.51%. Moreover, the inhibition in assay [7] is 7.83%; in assay [8], 4.16%; in assay [9] it was 6.18%; in assay [10] it was -0.27%.
As to `N#Cc1cccc(Nc2nccc(-c3cnn4ncccc34)n2)c1`, the inhibition in assay [1] came out at 13.4%; in [2], 2.63%; in assay [3], 7.43%; in assay [4], 1.1%; in assay [5] it was 6.11%; in assay [6], 4.18%. Moreover, the inhibition in assay [7] came to 18.2%; in [8], 4.53%; in assay [9] it was 7.78%; in assay [10], 2.36%.
On to `C[C@@H](Oc1cc(-n2cnc3ccc(OCC4CCN(C)CC4)cc32)sc1C(N)=O)c1ccccc1C(F)(F)F`, for which the inhibition in [1] was -1.36%; in assay [2] it was -1.18%; in assay [3], -4.23%; in assay [4], 2.6%; in assay [5], 9.98%; in assay [6], 8.84%. For the same compound, the inhibition in [7] is 42.5%; in assay [8], -0.46%; in [9], 8.68%; in [10] it was -1.87%.
For the compound `CCOc1nccc2c1nc(-c1nonc1N)n2CC`, the inhibition in [1] came to 7.45%; in [2], 4.52%; in assay [3] it was 5.68%; in assay [4] it was 2.26%; in [5], 1.18%; in assay [6], 4.22%. Moreover, the inhibition in assay [7] came out at 7.51%; in assay [8], 4.18%; in [9] it was 5.85%; in assay [10] it was 1.6%.
Turning to `ON=C1CCc2cc(-c3nc(C4CCNCC4)[nH]c3-c3ccncc3)ccc21`, the inhibition was -6.96% in assay [1]; -0.82% in assay [2]; -2.38% in assay [3]; 0.23% in assay [4]; 2.59% in assay [5]; -0.65% in assay [6]. The inhibition in assay [7] is -1.1%; in assay [8] it was 0.26%; in [9] it was -2.11%; in assay [10], -0.91%.
As for `Cc1ccc(C(=O)NC2CC2)cc1-c1ccc2[nH]ncc2c1`, the inhibition is -0.85% in [2]; -0.74% in [3]; -1.17% in assay [4]; 1.98% in [5]; -1.88% in [6]; -2.39% in [7]. Besides, the figures for the inhibition in assay [8], in assay [9] and in assay [10] were -0.66%, -1.04% and -2%, respectively.
For the compound `NS(=O)(=O)c1ccc(Nc2cc(-c3cccc(O)c3)n[nH]2)cc1`, the inhibition in assay [1] is 5.32%; in assay [2], 2.49%; in assay [3], 3.91%; in assay [4] it was 0.67%; in assay [5] it was 1.98%; in [6] it was 5.34%. Also, the inhibition was 5.18% in [7], 3.68% in assay [8], 1.85% in assay [9] and 2.46% in [10].
Regarding `Cc1cc(O)cc(C)c1/C=C/c1cncc(C(=O)N(C)C)c1`, the inhibition is 7.46% in [1]; 4% in assay [2]; 6.51% in assay [3]; 3.09% in [4]; 6.63% in assay [5]; 2.7% in assay [6]. Also, the inhibition in assay [7] was found to be 3.1%; in assay [8], 3.53%; in assay [9] it was 2.99%; in [10] it was 1.24%.
For `Cc1ccc2c(-c3ccnc(Nc4ccc5c(c4)OCCO5)n3)c(-c3ccc(C(F)(F)F)cc3)nn2n1`, the inhibition in [1] is 0.48%; in [2], -0.19%; in assay [3], 6.25%; in [4], -0.94%; in assay [5], 3.45%; in [6], 0.63%. The inhibition in assay [7] was 5.71%; in [8], -1.17%; in assay [9], 5.26%; in assay [10], -0.63%.
Take `Nc1nccc(-c2c(-c3ccc(F)cc3)ncn2CCCN2CCOCC2)n1`: the inhibition in assay [1] was 2.85%; in assay [2] it was -0.61%; in assay [3], -1.04%; in assay [4] it was -0.84%; in assay [5], 6.38%; in assay [6], 5.87%. The inhibition turned out to be 31.9% in [7], 4.34% in assay [8], 10.9% in assay [9] and 2.78% in [10].
As to `CS(=O)(=O)CCNCc1nc(-c2ccc3ncnc(Nc4ccc(OCc5cccc(C(F)(F)F)c5)cc4)c3c2)cs1`, the inhibition in assay [1] was found to be 2.7%; in [2], 5.44%; in [3], 5.59%; in assay [4], 14.6%; in [5], 64%; in assay [6], 8.86%. In addition, the inhibition was 43.9% in assay [7], 11.5% in [8], 34.8% in assay [9] and -1.75% in assay [10].
As to `OCc1ccc(-c2nc(-c3ccccn3)c(-c3ccc4c(c3)OCO4)[nH]2)cc1`, the inhibition in assay [1] was 3.94%; in assay [2], 2.68%; in assay [3], 4.73%; in assay [4], 3.69%; in assay [5], 6.33%; in [6], 3.45%. Besides, the inhibition in assay [7] is 1.89%; in assay [8], 3.49%; in [9] it was -0.4%; in assay [10] it was 2.68%.
With `COc1cccc(-n2ncc3c(N/N=C/c4ccc(C)cc4)ncnc32)c1`, the inhibition in [1] amounted to 8.35%; in assay [2], 0.39%; in [3] it was 2.37%; in assay [4], 3.01%; in assay [5], 4.71%; in assay [6], 2.45%. The inhibition in assay [7] was found to be 11.7%; in assay [8], 1.42%; in [9], 6.09%; in [10], 0.91%.
As for `NS(=O)(=O)c1ccc(-c2cc3ccncc3cc2OCc2ccccc2)cc1`, the inhibition is 5.2% in [1]; 1.3% in assay [2]; 2.48% in assay [3]; -0.53% in [4]; 2.78% in assay [5]; 5.04% in [6]. Also, the inhibition in [7] was determined as 12.6%; in [8] it was 3.81%; in assay [9] it was 5.67%; in assay [10] it was 1.46%.
